Only some compounds are listed: those with a hit (about 4.3% of all), similar ones and a draw of the others.
GRIN3A LBD mod: NR3A (human) ligand-binding domain modulation. NR3A LBD differential scanning fluorimetry, Tm shift; 0% = protein alone, 100% = glycine-bound protein. Tm shift relative to glycine control, % at 25 µM. AID 1259313. 340,000 compounds, 2.5% hits;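 active = melting temperature shift of at least 10% of the positive control shift, at one fixed dose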
ADAM17 inh: inhibitors of human ADAM17 | P78536 | recombinant ADAM17, EDANS/DABCYL FRET peptide cleavage | inhibition, % at 6.95 µM | 370,000 compounds, 0.83% hits | AID 720648;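 active = inhibition above the mean of compounds lying between control limits plus 3 SD, set per campaign, cut at about 8.5% in these data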
HGIII-sPLA2 inh: Blocks human group III sPLA2 activity; QFRET BODIPY PC-A2 liposome hydrolysis, fluorescence; inhibition, % at 12.2 µM; Q9NZ20; 370,000 compounds, 0.56% hits;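 active = inhibition above mean plus 3 SD of compounds lying within the high and low control bounds, cut at about 19% in these data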
FAS TE block: blocks the thioesterase domain of human fatty acid synthase; P49327; recombinant FAS-TE, OMFH fluorogenic substrate, fluorescence endpoint; inhibition, % at 15 µM; 360,000 compounds, 0.67% hits;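 active = compounds whose normalised, plate-corrected inhibition of enzyme fluorescence in the single-dose primary screen is 50% or more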
ADAM10 inh: inhibitors of human ADAM10. inhibition, % at 7 µM. 370,000 compounds, 0.62% hits. recombinant ADAM10, EDANS/DABCYL FRET peptide cleavage, 3 h. O14672;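 active = inhibition above a per-campaign cutoff equal to the mean of compounds falling between control-based bounds plus 3 SD, cut at about 20% in these data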
ADAM10 confirm: confirmation of inhibitors of human ADAM10; ADAM10 QFRET peptide cleavage, EDANS fluorescence; shares compounds with ADAM10 inh; inhibition, % at 6.95 µM; 2,100 compounds, 1% hits;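 active = inhibition above about 20% chosen separately for each screening run, limit read from the data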
ADAM17 counter: counter-screen for ADAM10 exosite inhibitors: inhibitors of human ADAM17 | AID 743214 | ADAM17 QFRET peptide cleavage, EDANS fluorescence | shares compounds with ADAM10 inh | 2,100 compounds, 0.5% hits | inhibition, % at 6.95 µM;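 active = mean triplicate inhibition above the solvent-only control wells' mean plus 3 SD, cut at about 12% in these data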
A number is an active result; n = inactive; x = no result shown.

SMILES	GRIN3A LBD mod	ADAM17 inh	HGIII-sPLA2 inh	FAS TE block	ADAM10 inh	ADAM10 confirm	ADAM17 counter
COc1cc(/C=N/NC(=O)C(Cc2c[nH]c3ccccc23)NC(=O)OCC(C)C)cc([N+](=O)[O-])c1O (configuration not stated)	n	n	n	n	n	x	x
O=C1N[C@@H](Cc2c[nH]c3ccccc23)COC(=O)[C@H](Cc2ccc(F)cc2)C/C=C\C[C@H]1CC(=O)N(CCO)Cc1ccccc1	n	n	n	n	22.4	n	n
Fc1ccc(NCc2nnc(SCc3ccccc3)o2)cc1	n	n	n	n	n	x	x
CC(c1ccccc1)N1CC[C@H]2C=CC[C@@H](C(=O)Nc3ccc(F)c(F)c3)[C@H]2C1=O (some centres not stated)	x	n	n	x	n	x	x
Nc1ccc(S(=O)(=O)Nc2nccs2)cc1N=Nc1ccccc1[N+](=O)[O-]	n	n	n	n	22.3	n	n
NC(=O)c1c(N)[nH]c(C(=O)c2ccccc2)c1-c1ccc(Br)cc1	x	n	n	x	n	x	x
OCC1SC(O)C(O)C(O)C1O (configuration not stated)	x	n	n	x	n	x	x
Cc1ccc(C(=O)c2ccccc2C(=O)OCC(=O)Nc2cccc([N+](=O)[O-])c2)cc1	n	n	n	n	27.1	n	n
CNC(=S)N(Cc1ccc(OC)cc1)C1CC(=O)N(c2ccc(C(=O)OC)cc2)C1=O (configuration not stated)	x	n	n	x	n	x	x
Cc1ccc(NNC(=O)C(O)(c2cccc(C(F)(F)F)c2)c2cccc(C(F)(F)F)c2)cc1	25.8	n	n	n	25.6	n	n
CC1CC(=O)C2=C(C1)Nc1ccccc1SC2c1ccc(F)cc1 (configuration not stated)	n	n	n	n	20.7	n	n
CCOc1cc(/C=N/NC(=O)c2cccc([N+](=O)[O-])c2)ccc1OS(=O)(=O)c1ccccc1	n	n	n	n	27.9	n	n
O=S(=O)(c1ccc(OC(F)(F)F)cc1)N1CCC(O)(c2cccc(C(F)(F)F)c2)CC1	n	n	n	n	20.7	n	n
CCOc1ccc(-n2c(SCc3nc4ccccc4[nH]3)nnc2-c2cccc(Cl)c2)cc1	x	n	n	x	n	x	x
CSc1nc2cc(Oc3cccc(Cl)c3Cl)c(Cl)cc2[nH]1	n	n	n	n	20	n	n
COc1ccc(CNCC#Cc2ccccc2)c(OC)c1	x	n	n	x	n	x	x
CC(C)[C@H](NC(=O)[C@@H](N)Cc1ccccc1)C(=O)N1CCC2CCN(Cc3ccccc3)CC21 (some centres not stated)	x	n	n	x	n	x	x
CN(C)S(=O)(=O)c1ccc(Cl)c(C(=O)NCC2CCCCC2)c1	n	n	n	n	n	x	x
COC(=O)[C@]12C[C@H](CC(=O)N3CCN(C(=O)c4ccco4)CC3)C(=O)N(Cc3ccccc3)C1=C[C@H](COCc1ccccc1)O[C@@H]2C	x	n	n	x	n	x	x
CC(C)CC1C(=O)N(Cc2cn(CC3CCCCC3)nn2)CCS(=O)(=O)N1Cc1ccc(-c2cccc(CO)c2)cc1 (configuration not stated)	x	n	n	n	24.6	n	n
OC(c1ccc(Cl)c(Cl)c1)c1ncc(-c2ccccc2C(F)(F)F)[nH]1 (configuration not stated)	x	10.2	n	n	21.6	n	n
Cc1cccc(N2CCN(CC3CCCCC3)CC2)c1C	n	n	n	n	n	x	x
CCCC(=O)Nc1nc(C)c(-c2csc(Nc3ccccc3C)n2)s1	n	n	n	n	n	x	x
C[C@H](CCC(=O)OCc1cn(CC(=O)c2ccc(O)cc2)nn1)C1CC[C@H]2[C@@H]3CC[C@@H]4C[C@H](O)CC[C@]4(C)[C@H]3C[C@H](O)[C@]12C (some centres not stated)	n	n	n	n	30	n	n
CC(=O)c1cccc(-c2ccnc3c2CC(C(=O)Nc2ccc(Cl)c(C(F)(F)F)c2)O3)c1 (configuration not stated)	x	n	n	n	26	n	n
SMILES	GRIN3A LBD mod	ADAM17 inh	HGIII-sPLA2 inh	FAS TE block	ADAM10 inh	ADAM10 confirm	ADAM17 counter
COc1ccc2c(c1)C[C@]1(C)c3ccccc3C(=O)N(Cc3ccccc3)[C@H]21	n	n	n	n	26	n	n
COc1ccc(/C=N/NC(=O)c2ccn[nH]2)cc1COc1ccc(Cl)cc1Cl	n	n	n	n	21	n	n
CCCCNC(=O)C[C@H]1C[C@@]2(C(=O)OC)C(=C[C@H](C(C)C)O[C@@H]2C2CC2)N(Cc2ccccc2)C1=O	x	n	n	x	n	x	x
Cc1[nH]c2ccccc2c1N=Nc1ccccc1F	13	n	n	n	30	n	n
CCOc1ccc(Cl)cc1-c1cc(C(=O)Nc2cc(OC)c(OC)c(OC)c2)[nH]n1	x	n	n	n	20.2	n	n
COC(=O)[C@]12C[C@H](CC(=O)NCCC(C)C)C(=O)N(Cc3ccc(Cl)cc3Cl)C1=C[C@H](COCc1ccccc1)O[C@@H]2C	x	n	n	x	n	x	x
O=C(O)/C=C\C(=O)Nc1ccc(Oc2ccccc2)cc1	n	n	n	n	n	x	x
Cc1ccccc1NC(=O)CSc1nc(N)c(C#N)cc1C#N	n	n	n	n	n	x	x
COC(=O)C1=C(C)N(Cc2cccc(C(F)(F)F)c2)C(=NCc2cc(OC)c(OC)c(OC)c2)NC1c1cccc(Cl)c1 (configuration not stated)	x	n	n	x	n	x	x
COc1cc(NC(=O)c2csc(-c3ccncc3)n2)cc(C(=O)Nc2cccc(C(F)(F)F)c2)c1	n	n	n	n	n	x	x
COc1ccc2c(c1)[C@@]1(OCCC=C[C@H]1C)C(=O)N2Cc1ccc(F)cc1	x	n	n	x	n	x	x
Cc1ccccc1-c1ccc2c(c1)[C@@H]1C[C@H](N(C)C(=O)c3ccco3)[C@H]([C@H](C)O)CN1CC2	x	n	n	x	n	x	x
Fc1ccccc1NC(=S)NNc1ncc(C(F)(F)F)cc1Cl	n	n	n	n	21	n	n
Clc1ccc(CSc2nnc(CNc3cccc(Cl)c3)o2)cc1	n	n	n	n	19.8	n	n
CCNc1nc(NC(C)C)nc(SCCOc2ccc(C)cc2)n1	n	n	n	n	23.6	n	n
COc1ccccc1NC(=S)NCCC(c1ccccc1)c1ccccc1	n	n	n	n	n	x	x
C[C@@H]1CN([C@H](C)CO)S(=O)(=O)c2ccc(C#Cc3ccccc3)cc2O[C@H]1CN(C)C(=O)Nc1ccc2c(c1)OCO2	x	n	n	n	20	n	n
CC(=O)c1ccc2c3c(cccc13)CC2	n	n	n	n	n	x	x
COc1ccccc1-n1c(SCC(=O)c2ccc(O)cc2O)nc2cc([N+](=O)[O-])ccc21	30	n	n	n	26	n	n
COCc1cc(N2CCN(C(=O)OC(C)(C)C)C[C@H]2C)ccc1N1CC[C@@H](O)C1	x	n	n	x	n	x	x
CC(C)(C)c1nn(-c2ccccc2)c2[nH]c(=O)c(C=O)cc12	n	n	n	n	77.6	n	n
